This is a sample that favours compounds with a hit; in the whole collection about 3% have one here.
sdo1 growth: restores growth of sdo1-depleted yeast; S. cerevisiae sdo1-depleted JHY4D growth rescue, OD600 30 h; hits give high values; pdr5 snq2 efflux-pump mutant strain; z-score at 10 µM; 140,000 compounds, 0.21% hits; AID 817;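 active = z-score above 3 at both the 24 hr and the 30 hr optical density reads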;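 also: z-score against mean and SD of all compound wells on the same plate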
ROMK primary: modulators of human ROMK potassium channel | P48048 | Tet-inducible ROMK, thallium flux fluorescence; actives lie on both sides | B-score at 10 µM | 130,000 compounds, 2% hits | AID 1918;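 active = signal ratio slope over the read window, or its plate-corrected B-score, at least 3 SD from the plate mean, either direction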;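 also: B-score of the F/F0 ratio slope over 7 to 12 s after thallium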
Target sequence (P48048 whole entry, looked up): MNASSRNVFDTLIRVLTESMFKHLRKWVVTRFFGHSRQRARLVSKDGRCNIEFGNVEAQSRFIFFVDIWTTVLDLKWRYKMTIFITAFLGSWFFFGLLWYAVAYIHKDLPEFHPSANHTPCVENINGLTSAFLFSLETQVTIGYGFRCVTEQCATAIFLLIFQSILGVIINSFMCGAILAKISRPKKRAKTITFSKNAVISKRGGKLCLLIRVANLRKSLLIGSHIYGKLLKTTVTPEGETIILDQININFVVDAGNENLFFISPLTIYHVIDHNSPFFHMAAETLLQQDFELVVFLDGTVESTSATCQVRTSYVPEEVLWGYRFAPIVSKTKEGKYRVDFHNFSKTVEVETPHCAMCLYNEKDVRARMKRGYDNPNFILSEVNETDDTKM
INS promoter inh: TRM-6 insulin promoter activity inhibition; AID 1273; TRM-6 cells (human fetal islet line), insulin promoter-eGFP reporter, imaging; reporter expression induced with tamoxifen; inhibition, % at 2 µM; 130,000 compounds, 0.9% hits;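 active = inhibition above the mean plus 3 SD, with well images judged a real hit on visual review, cut at about 60% in these data, passing the limit was not always enough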
Measles CPE: protection of cells from measles virus. Measles virus-infected cells, CPE protection, absorbance. protection (pct of control), % at 4 µM. 140,000 compounds, 1.5% hits. AID 841; in the data active = protection mostly above about 24%, no sharp cut-off; inactive = mostly below about 26%
Active calls of the source: *; i = inactive; x = no result given.

SMILES	sdo1 growth	ROMK primary	INS promoter inh	Measles CPE
O=C(O)c1ccc(NC(CSCc2ccccc2F)C(=O)O)c([N+](=O)[O-])c1 (configuration not stated)	2.55	0.636	22.2	5.3
C=CCSC1=NC(=O)/C(=C/c2cccs2)S1	0.01	-5.66*	8.3	2.6
CCOC(=O)Nc1cc(C(=O)OC)ccc1C	0.94	1.06	-27.5	32.6*
COCCCNC(=O)c1ccc([N+](=O)[O-])c(Cl)c1	-0.25	x	46.1	36.0*
O=C(CSc1nc2ccccc2n1-c1ccccc1)Nc1ncc(Cl)cc1Cl	-1.54	x	x	52.5*
C=CCN=c1scc(-c2ccccc2)n1/N=C/c1ccccn1	-1.49	0.392	x	50.4*
Cc1cc(C)nc(SCc2ccc(F)cc2)n1	x	x	-28.6	x
CC(=O)OC(C(=O)NCc1ccco1)c1cccnc1 (configuration not stated)	0.77	0.107	76.3*	20.1
Cc1ccccc1Cn1c(=N)n(CC(=O)c2ccc([N+](=O)[O-])cc2)c2ccccc21	-0.15	x	14.3	3.4
COc1ccc(CCNC(=O)CN(C)S(=O)(=O)c2cccs2)cc1OC	1.45	0.844	13.5	35.9*
O=C(O)CSc1nnc(Cn2nnc3ccccc32)n1CCc1ccccc1	0.41	x	x	28.3*
COc1ccc(OCCC(=O)OCc2c(C)noc2C)cc1	0.92	0.875	4.3	35.1*
COC(=O)C1CCN(C(=O)c2sc3nc(-c4ccc(F)cc4)cn3c2C)CC1	-0.94	x	12.0	39.4*
CSc1nnc2c3ccccc3n(Cc3ccccc3)c2n1	-2.35	0.258	-35.3	6.4
COc1ccc([N+](=O)[O-])cc1NC(=S)NC(NC(=O)C(c1ccccc1)c1ccccc1)C(Cl)(Cl)Cl (configuration not stated)	-0.05	x	-61.5	77.3*
Cc1cc(C)c2oc(C(=O)Nc3ccc(S(=O)(=O)N4CCCC(C)C4)cc3)cc(=O)c2c1 (configuration not stated)	-0.92	x	-23.3	13.9
Cc1cccn2cc(CCNC(=O)c3cccs3)nc12	x	-1.01	x	x
O=C(O)c1ccc(N2Cc3ccccc3C2)cc1O	-0.02	-1.6	12.7	70.7*
Cc1ccc(S(=O)(=O)NNC(=O)CCCCC(=O)NNS(=O)(=O)c2ccc(C)cc2)cc1	x	-0.44	-61.1	x
CSC(=Nc1ccc(Cl)cc1)N[n+]1ccccc1	1.27	0.174	-15.4	7.7
O=Cc1c(OCc2ccccc2)ccc2ccccc12	x	-0.526	25.0	x
Cc1nc(Nc2ccc(C(=O)O)cc2)sc1-c1ccccc1	x	3.68*	x	x
Cc1cccc(-n2c(SCC(=O)Nc3ncc(Cl)cc3Cl)nc3ccccc32)c1	-0.75	x	-71.0	42.8*
O=C(/C=C/c1ccc2c(c1)OCO2)Nc1ccc(Cl)cn1	x	0.682	72.7*	x
CCOC(=O)C1=C(CC)OC(N)=C(C#N)C1c1ccc(NC(C)=O)cc1 (configuration not stated)	-0.81	0.147	-31.2	30.5*
SMILES	sdo1 growth	ROMK primary	INS promoter inh	Measles CPE
CCOCCCNC(=S)NNC(=O)CCn1nc(C)c(Br)c1C	1	1.24	-16.7	39.4*
Cc1ccn2c(-c3n[nH]c(=S)n3C)c(C)nc2c1	0.17	0.165	x	5.9
CC(C)=CC(=O)OCC(=O)Nc1ccccc1Cl	0.67	x	7.1	81.5*
CC(/C=N/NC(=O)Cc1cccs1)=C\c1ccccc1	-1.28	-0.3	-7.7	4.2
Cc1cc(C)c2c(NC(=O)CCl)nn(C)c2n1	x	0.266	38.9	x
O=C(O)/C=C/c1ccc2c(-c3ccccc3)onc2c1	0.23	-0.0966	8.0	3.0
Cc1ccccc1OC1C(=O)N(Cc2ccc3c(c2)OCO3)C1c1sccc1C (configuration not stated)	-1.03	x	-56.7	15.8
CCCCC(=O)Nc1ccc(C(=O)N(CC)c2ccccc2C)cc1	x	0.068	15.8	x
Cc1c(CCO)sc[n+]1CC(=O)OCCC12CC3CC(CC(C3)C1)C2	-0.07	-0.1	66.7*	6.0
CC(C)c1ccc(OCC(=O)Nc2ccc(OC(F)(F)F)cc2)cc1	0.11	x	x	34.5*
COc1ccccc1C(=O)N(NC(=O)Oc1ccccc1)C(C)(C)C	-0.34	-0.00152	-85.2	4.1
O=C(Cc1cccs1)Nc1cc(SCCO)cc([N+](=O)[O-])c1	-0.13	0.169	-14.3	102.2*
N=C1c2ccccc2CN1NC(=O)c1cccc(S(=O)(=O)N2CCCC2)c1	0.09	x	x	4.2
C=CCn1c(SCC(=O)N2CC(=O)Nc3ccccc32)nc2scc(-c3cccs3)c2c1=O	-1.09	-2.07	x	80.5*
O=C(Nc1ccc(Cl)cc1)Nc1ccccc1C(=O)NCc1ccco1	0.06	0.173	-24.1	37.6*
C/C(=N\NC(=O)CCCNc1ccc(C)cc1)c1ccccn1	-1.05	0.0551	64.3*	1.5
O=C(/C=C/c1ccc(S(=O)(=O)NCc2ccco2)cc1)NCc1ccccc1Cl	-0.49	x	x	6.5
COc1ccc(-n2nc(C(=O)NCC(=O)NCc3ccc(F)cc3)c3ccccc3c2=O)c(OC)c1	-0.84	x	40.9	86.8*
Cc1cc2c(cc1C)/C(=C\C(N)=O)NC(C)(C)C2	-0.76	0.872	11.1	44.4*
Nc1nncn1C(=O)c1ccc(Cl)cc1Cl	x	0.467	x	x
CCn1c(COc2ccc(C)cc2)nnc1SCC(=O)Nc1cc(OC)ccc1OC	-1.16	-0.929	x	49.1*
CN(C)CCn1c(C(=O)Nc2ccccc2)cc2ccccc21	-0.06	x	x	17.3
Cc1ccc(N=Nc2c(N)nn3c(C)cc(C)nc23)cc1	0.04	-0.02	81.8*	10.4
CCOC(=O)N1CCN(C(=O)CSc2ccc(-c3ccc(OC)cc3)nn2)CC1	x	-0.011	-2.9	x
Cc1ccc(NC(=O)c2ccc(COc3ccc4c(c3)CCC4)cc2)c(C)c1	0.18	x	x	9.7
SMILES	sdo1 growth	ROMK primary	INS promoter inh	Measles CPE
CCCc1nn(C)c2c1C(c1ccncc1)C(C#N)=C(N)O2 (configuration not stated)	-0.84	0.15	x	39.8*
CC1CCC(n2c(=S)[nH]c3ccccc3c2=O)CC1 (configuration not stated)	-2.75	x	80.0*	9.1
COCCNC(=O)C(C)OC(=O)c1cc2sccc2n1C (configuration not stated)	0.73	x	28.9	10.7
O=C(CC(c1ccccc1)c1ccco1)Nc1nccs1 (configuration not stated)	-0.32	-0.305	-35.7	25.2*
CCOCCCNC(=O)/C(C#N)=C/c1cc(C)c(O)c(C)c1	x	1.51	x	x
Cc1ccc(CCNC(=O)C23C[C@H]4C[C@@H](C2)CC(n2nnc(C)n2)(C4)C3)cc1	x	0.0521	0.0	x
COc1ccc(CCNC(=O)CN2CCC(C)CC2)cc1OC	0.26	0.0353	5.4	31.7*
CC1CCCN(S(=O)(=O)c2ccccc2[N+](=O)[O-])C1 (configuration not stated)	0.09	0.0712	20.7	14.2
C=C(C)c1cccc(C(C)(C)NC(=O)Nc2cc(C)ccc2OC)c1	0.08	x	-20.0	60.3*
COc1cccc(C2c3c(oc4ccc(Cl)cc4c3=O)C(=O)N2c2cc(C)on2)c1OC (configuration not stated)	-1.35	0.224	-12.1	x
Cc1cc2oc(C(=O)Nc3ccc(S(=O)(=O)Nc4onc(C)c4C)cc3)cc(=O)c2cc1Cl	x	0.121	x	x
OC1CN=C2C=CC=CN2C1 (configuration not stated)	-0.21	x	42.9	9.5
CCc1cccc(C)c1NC(=O)CO/N=C(\N)CC(=O)NC1CCCCC1	x	0.0971	-72.7	x

Screening data deposited in PubChem BioAssay by several laboratories.
